# Measurements taken from the supplement of paper PMC8728848.
# Many of the other results were omitted from the sample, so the strongest signals are more common in it than they were.
# B1: SJCP1084 (Schistosoma japonicum) (protein)
# chain: MRIINLVIISTALLLINLLQTKSQANGEDTKNGTPDDPGLTKSTELKVEVQALLKDKKTNMRVKWNENLLDNTKPEYHNLRDEACELLLQIVRSVVPLSQDDGECKDVTFTKYVVGTKDGAVNVKLTITFKDSVAINQKPMDLKLKLENDFKNLQSESTLKATKPTFTVKVEKRLIPISKPQTTPPTTAKNDASKENVGDIGGEDSTVPTAAPATAASANEEKDEGDKDNKDSQHPNVLTSNVNDRNLIIALVALMILAIGVALTAAVKQR
# What was measured:
# Assay in all cases: glycan array binding signal (z-score within array); higher = stronger binding
# Conditions in all cases: glycan notation: IUPAC condensed, linker removed
# [1] = molecular target: Gal(b1-4)GlcNAc(b1-3)Gal(b1-4)GlcNAc(b1-3)Gal(b1-4)GlcNAc(b1-3)Gal(b1-4)GlcNAc(b1-3)Gal(b1-4)GlcNAc(b1-2)Man(a1-3)[Gal(b1-4)GlcNAc(b1-3)Gal(b1-4)GlcNAc(b1-3)Gal(b1-4)GlcNAc(b1-3)Gal(b1-4)GlcNAc(b1-3)Gal(b1-4)GlcNAc(b1-2)Man(a1-6)]Man(b1-4)GlcNAc(b1-4)[Fuc(a1-6)]GlcNAc
# In short: (§1)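 Glycan array binding is given as a within-array Z-score, which can be read as non-binding when negative. The arrays, 3228 of them, came from the Consortium for Functional Glycomics database and were retained only where the protein sequence was available. Z-scores were averaged across arrays of the same protein sequence at different concentrations or buffers and across linkers.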
# [2] = molecular target: Gal(b1-4)GlcNAc(b1-3)Gal(b1-4)GlcNAc(b1-3)Gal(b1-4)GlcNAc(b1-3)Gal(b1-4)GlcNAc(b1-3)Gal(b1-4)GlcNAc(b1-2)[Gal(b1-4)GlcNAc(b1-3)Gal(b1-4)GlcNAc(b1-3)Gal(b1-4)GlcNAc(b1-3)Gal(b1-4)GlcNAc(b1-3)Gal(b1-4)GlcNAc(b1-6)]Man(a1-6)[Gal(b1-4)GlcNAc(b1-3)Gal(b1-4)GlcNAc(b1-3)Gal(b1-4)GlcNAc(b1-3)Gal(b1-4)GlcNAc(b1-3)Gal(b1-4)GlcNAc(b1-2)Man(a1-3)]Man(b1-4)GlcNAc(b1-4)[Fuc(a1-6)]GlcNAc
# In short: as §1
# [3] = molecular target: Gal(b1-4)GlcNAc(b1-3)Gal(b1-4)GlcNAc(b1-3)[Gal(b1-4)GlcNAc(b1-3)Gal(b1-4)GlcNAc(b1-6)]GalNAc
# In short: as §1
# Gal3S(b1-4)GlcNAc = molecular target: Gal3S(b1-4)GlcNAc
# In short: as §1
# [4] = molecular target: GalNAc(b1-3)Gal(a1-4)Gal(b1-4)GlcNAc
# In short: as §1
# [5] = molecular target: GlcNAc(a1-4)Gal(b1-4)GlcNAc(b1-3)Gal(b1-4)[Fuc(a1-3)]GlcNAc(b1-3)Gal(b1-4)[Fuc(a1-3)]GlcNAc
# In short: as §1
# [6] = molecular target: GlcNAc(b1-3)Gal(b1-4)GlcNAc(b1-3)Gal(b1-4)GlcNAc(b1-2)Man(a1-3)[GlcNAc(b1-3)Gal(b1-4)GlcNAc(b1-3)Gal(b1-4)GlcNAc(b1-2)Man(a1-6)]Man(b1-4)GlcNAc(b1-4)GlcNAc
# In short: as §1
# [7] = molecular target: GlcNAc(b1-3)Gal(b1-4)GlcNAc(b1-3)Gal(b1-4)GlcNAc(b1-3)Gal(b1-4)GlcNAc(b1-2)Man(a1-3)[GlcNAc(b1-3)Gal(b1-4)GlcNAc(b1-3)Gal(b1-4)GlcNAc(b1-3)Gal(b1-4)GlcNAc(b1-2)Man(a1-6)]Man(b1-4)GlcNAc(b1-4)[Fuc(a1-6)]GlcNAc
# In short: as §1
# [8] = molecular target: GlcNAc(b1-3)Gal(b1-4)GlcNAc(b1-3)Gal(b1-4)GlcNAc(b1-3)Gal(b1-4)GlcNAc(b1-3)Gal(b1-4)GlcNAc(b1-2)Man(a1-3)[GlcNAc(b1-3)Gal(b1-4)GlcNAc(b1-3)Gal(b1-4)GlcNAc(b1-3)Gal(b1-4)GlcNAc(b1-3)Gal(b1-4)GlcNAc(b1-2)Man(a1-6)]Man(b1-4)GlcNAc(b1-4)[Fuc(a1-6)]GlcNAc
# In short: as §1
# [9] = molecular target: GlcNAc(b1-3)Gal(b1-4)GlcNAc(b1-3)Gal(b1-4)GlcNAc(b1-3)Gal(b1-4)GlcNAc(b1-3)Gal(b1-4)GlcNAc(b1-2)[GlcNAc(b1-3)Gal(b1-4)GlcNAc(b1-3)Gal(b1-4)GlcNAc(b1-3)Gal(b1-4)GlcNAc(b1-3)Gal(b1-4)GlcNAc(b1-6)]Man(a1-6)[GlcNAc(b1-3)Gal(b1-4)GlcNAc(b1-3)Gal(b1-4)GlcNAc(b1-3)Gal(b1-4)GlcNAc(b1-3)Gal(b1-4)GlcNAc(b1-2)Man(a1-3)]Man(b1-4)GlcNAc(b1-4)[Fuc(a1-6)]GlcNAc
# In short: as §1
# GlcNAc(b1-3)Man = molecular target: GlcNAc(b1-3)Man
# In short: as §1
# [10] = molecular target: Neu5Ac(a2-3)Gal(b1-3)GalNAc
# In short: as §1
# [11] = molecular target: Neu5Ac(a2-3)Gal(b1-3)GalNAc(b1-4)[Neu5Ac(a2-3)]Gal(b1-4)Glc
# In short: as §1
# [12] = molecular target: Neu5Ac(a2-3)Gal(b1-3)GlcNAc(b1-2)Man(a1-3)[GlcNAc(b1-4)][Neu5Ac(a2-3)Gal(b1-3)GlcNAc(b1-2)Man(a1-6)]Man(b1-4)GlcNAc(b1-4)GlcNAc
# In short: as §1
# [13] = molecular target: Neu5Ac(a2-3)Gal(b1-3)[Neu5Ac(a2-6)]GalNAc
# In short: as §1
# [14] = molecular target: Neu5Ac(a2-3)Gal(b1-4)GlcNAc(b1-2)Man(a1-3)[Neu5Ac(a2-3)Gal(b1-4)GlcNAc(b1-2)Man(a1-6)]Man(b1-4)GlcNAc(b1-4)GlcNAc
# In short: as §1
# [15] = molecular target: Neu5Ac(a2-3)Gal(b1-4)GlcNAc(b1-3)Gal(b1-3)GlcNAc
# In short: as §1
# [16] = molecular target: Neu5Ac(a2-3)Gal(b1-4)GlcNAc(b1-3)Gal(b1-4)GlcNAc(b1-2)Man(a1-3)[Neu5Ac(a2-3)Gal(b1-4)GlcNAc(b1-3)Gal(b1-4)GlcNAc(b1-2)Man(a1-6)]Man(b1-4)GlcNAc(b1-4)GlcNAc
# In short: as §1
# [17] = molecular target: Neu5Ac(a2-3)Gal(b1-4)GlcNAc(b1-3)Gal(b1-4)[Fuc(a1-3)]GlcNAc
# In short: as §1
# [18] = molecular target: Neu5Ac(a2-3)Gal(b1-4)[Fuc(a1-3)]GlcNAc(b1-3)Gal(b1-4)[Fuc(a1-3)]GlcNAc(b1-3)Gal(b1-4)[Fuc(a1-3)]GlcNAc
# In short: as §1
# [19] = molecular target: Neu5Ac(a2-3)[GalNAc(b1-4)]Gal(b1-4)Glc
# In short: as §1
# [20] = molecular target: Neu5Ac(a2-6)Gal(b1-3)GlcNAc(b1-3)[Gal(b1-4)GlcNAc(b1-6)]Gal(b1-4)Glc
# In short: as §1
# [21] = molecular target: Neu5Ac(a2-8)Neu5Gc(a2-3)Gal(b1-4)GlcNAc
# In short: as §1
binder,measurement,setting,value
B1,glycan array binding signal (z-score),[1],4.28
same,glycan array binding signal (z-score),[2],4.79
same,glycan array binding signal (z-score),[3],1.47
same,glycan array binding signal (z-score),Gal3S(b1-4)GlcNAc,-0.79
same,glycan array binding signal (z-score),[4],0.632
same,glycan array binding signal (z-score),[5],2.09
same,glycan array binding signal (z-score),[6],1.03
same,glycan array binding signal (z-score),[7],1.66
same,glycan array binding signal (z-score),[8],-0.466
same,glycan array binding signal (z-score),[9],2.68
same,glycan array binding signal (z-score),GlcNAc(b1-3)Man,0.248
same,glycan array binding signal (z-score),[10],-0.71
same,glycan array binding signal (z-score),[11],-0.565
same,glycan array binding signal (z-score),[12],-0.628
same,glycan array binding signal (z-score),[13],-0.036
same,glycan array binding signal (z-score),[14],0.105
same,glycan array binding signal (z-score),[15],-0.757
same,glycan array binding signal (z-score),[16],-0.701
same,glycan array binding signal (z-score),[17],-0.263
same,glycan array binding signal (z-score),[18],0.379
same,glycan array binding signal (z-score),[19],-0.474
same,glycan array binding signal (z-score),[20],-0.092
same,glycan array binding signal (z-score),[21],-0.605
